Source: PubChem (National Center for Advancing Translational Sciences (NCATS))
CtBP-E1A blk: qHTS Assay for Inhibitors of the CtBP/E1A Interaction; AID 651724, 2012; AlphaScreen GST-E1A/His-CtBP binding, 1536-well; hits give low values; hit rate 0.49% among 340,000; activity change, % (no concentration beside the values); CtBP / adenovirus E1A interaction (AlphaScreen); in the data active = activity change below about -65%; inconclusive = mostly about -30% to -63%
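GST-E1A and His-tagged CtBP (125 nM each as 5X stock) were preincubated with pin-transferred compound for 2 h at 37 °C in the dark, then glutathione donor and nickel acceptor beads were added for 1 h before AlphaScreen reading.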
TDP1 cell noCPT: qHTS for Inhibitors of human tyrosyl-DNA phosphodiesterase 1 (TDP1): qHTS in cells in absence of CPT; hit rate 15% among 420,000; DT40 Tdp1-/- hTDP1 cells, no CPT, ATP luminescence, 48 h; Potency, µM (doses to about 46.2 µM), for the others: top-dose activity change, negative = growth inhibition, usual class: inhibitors; also: potency is read from the fitted curve at half-maximal effect; nearly all actives have a fitted effect of over 55% in size
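Seeded 400 DT40-hTDP1 cells/well (vehicle DMSO, no 20 nM CPT); pinned compounds; ≥48 hr at 37 °C; CellTiter-Glo luminescence as viability measure.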
TDP1 inh: qHTS Assay for Inhibitors of Tyrosyl-DNA Phosphodiesterase (TDP1). recombinant TDP1, AlphaScreen DNA substrate cleavage. Potency, µM (doses to about 130 µM), without a hit: top-dose activity change, negative = inhibition, most hits filed as inhibitors. hit rate 0.28% among 350,000. AID 485290, 2010; also: potency is read from the fitted curve at half-maximal effect; nearly all actives have a fitted effect of over 40% in size
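E. coli-derived human Tdp1, 1 nM final. Cpd preinc 15 min RT; substrate 15 nM final, 5 min RT; AS bead mix 10 ug/ml final, 10 min RT. Signal loss = tyrosine-FITC cleavage. No-enzyme wells = max signal.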
DT40 TDP1 CPT: qHTS for Inhibitors of human tyrosyl-DNA phosphodiesterase 1 (TDP1): qHTS in cells in presence of CPT | chicken DT40 Tdp1-/-;hTDP1 cells + 20 nM CPT, ATP luminescence, 48 h | Potency, µM (top dose mostly 46.2 µM), without a hit: top-dose activity change, negative = growth inhibition, actives largely listed as inhibitors | hit rate 12% among 420,000; also: potency is read from the fitted curve at half-maximal effect; nearly all actives have a fitted effect of over 55% in size
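Cell growth measured by CellTiter-Glo luminescence after a minimum 48 h, 37 C compound exposure with 20 nM CPT in Tdp1-knockout DT40 cells stably expressing hTDP1, seeded 400/well; qHTS titration format.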
IL1B secr inh: qHTS for Inhibitors of Inflammasome Signaling: IL-1-beta AlphaLISA Primary Screen | THP-1 LPS/ATP IL-1B secretion, AlphaLISA, 16 h; hits give low values | activity change, % at 57.5 µM | hit rate 4.7% among 360,000; in the data active = activity change below about -50%; inconclusive = mostly about -30% to -49%
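Secreted IL-1B measured by AlphaLISA bead assay after 16 h compound exposure of THP-1 cells; compounds (final up to 57.5 uM) added 1 h before LPS (250 ng/mL) and ATP (1.25 mM) stimulation; lower signal means less secretion.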
Six1-Eya2 blk: qHTS Assay for Inhibitors of the Six1/Eya2 Interaction | Homeobox protein SIX1 (Homo sapiens) + Protein phosphatase EYA2 (Homo sapiens), … | AlphaScreen GST-Six1/His-Eya2 binding, biochemical; hits give low values | activity change, % (test concentration not listed) | hit rate 0.56% among 360,000; in the data active = activity change below about -65%; inconclusive = mostly about -30% to -63%
Target sequence (O00167 whole entry, looked up): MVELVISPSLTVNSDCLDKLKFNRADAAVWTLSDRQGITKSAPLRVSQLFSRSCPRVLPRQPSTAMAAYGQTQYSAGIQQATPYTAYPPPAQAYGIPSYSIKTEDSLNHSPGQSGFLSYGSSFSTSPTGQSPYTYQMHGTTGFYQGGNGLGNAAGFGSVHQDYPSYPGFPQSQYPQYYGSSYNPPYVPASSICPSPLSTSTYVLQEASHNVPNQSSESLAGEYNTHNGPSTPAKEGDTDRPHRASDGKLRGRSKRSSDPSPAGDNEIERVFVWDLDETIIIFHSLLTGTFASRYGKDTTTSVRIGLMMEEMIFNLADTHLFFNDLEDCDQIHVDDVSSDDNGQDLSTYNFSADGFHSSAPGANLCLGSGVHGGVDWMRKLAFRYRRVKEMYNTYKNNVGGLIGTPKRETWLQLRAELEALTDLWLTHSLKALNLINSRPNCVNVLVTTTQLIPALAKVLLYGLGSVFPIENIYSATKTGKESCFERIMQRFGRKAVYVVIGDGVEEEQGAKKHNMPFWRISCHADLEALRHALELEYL
Target sequence (Q15475 whole entry, looked up): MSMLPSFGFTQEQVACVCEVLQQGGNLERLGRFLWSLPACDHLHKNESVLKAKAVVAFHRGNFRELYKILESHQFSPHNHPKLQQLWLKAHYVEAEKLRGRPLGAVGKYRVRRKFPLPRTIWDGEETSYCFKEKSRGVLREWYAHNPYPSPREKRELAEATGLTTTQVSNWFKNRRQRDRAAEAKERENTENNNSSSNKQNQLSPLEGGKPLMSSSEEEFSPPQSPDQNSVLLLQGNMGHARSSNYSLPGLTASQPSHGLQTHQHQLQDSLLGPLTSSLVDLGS
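AlphaScreen with GST-Six1 and His-Eya2 (5X mix: 250 nM and 500 nM), glutathione donor and nickel acceptor beads; buffer 50 mM Tris pH 8.0, 300 mM NaCl, 1 mM TCEP; 1 h at 37 C in the dark.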
Numbers without * were called inactive; u = inconclusive; x = no result given. Hits are enriched below; roughly 18% of the tested compounds scored in any of these assays. Unless noted, calls follow the shape of the dose curve; as a rule, active = well fitted curve in the direction sought with a large enough effect; inconclusive = small, poorly fitted or top-dose-only effect, or another doubt; inactive = no such curve, though single readings can be large; an effect the other way counts as inactive or inconclusive. % is scaled to controls: 0 for no effect and ±100 for the full control effect.

SMILES | CtBP-E1A blk | TDP1 cell noCPT | TDP1 inh | DT40 TDP1 CPT | IL1B secr inh | Six1-Eya2 blk
Cc1cc(Cl)c(S(=O)(=O)NC2CCCCC2)cc1OCC(=O)Nc1nncs1 | -13.1 | 23.1µM* | -3.2% | 25.9µM* | 17.1 | -8.0
O=C(CNC(=O)c1ccccc1)N/N=C/c1ccc([N+](=O)[O-])o1 | x | 23.1µM* | 5.5% | 9.2µM* | 16.6 | -10.6
CN(CC(=O)Nc1cccc(F)c1)CC(=O)Nc1ccc(Cl)cc1[N+](=O)[O-] | -3.2 | 4.6% | 4.9% | u | 3.1 | -2.4
Cc1ccc(F)c(S(=O)(=O)NC(=O)C2(C)CCN2C(=O)CC(c2ccccc2)c2ccccc2)c1 (configuration not stated) | -1.8 | 20.6µM* | x | u | 0.0 | -2.5
Cc1cc(N2CCC(C(=O)Nc3ccc(F)cc3)CC2)nc(-c2ccccc2)n1 | -0.8 | 18.4µM* | 0.0% | -22.4% | -53.3* | -1.0
Cc1ccsc1/C=N/Nc1nc(=O)[nH]nc1C | -94.0* | 14.6µM* | 9.2% | 20.6µM* | 8.1 | -83.3*
O=C(CSCc1ccc(Cl)cc1)N/N=C/c1ccc(OCC(=O)Nc2ccccc2)cc1 | -6.3 | u | -2.9% | u | -9.2 | -9.2
C[Si](C)(C/C=C/CC[C@H](O)C1=CCCCC1=O)c1ccccc1 | x | x | 8.1% | x | x | x
Cc1cccc(C(=O)NC(C)C2CC3CCC2C3)c1 (configuration not stated) | 7.3 | u | x | 8.3% | -3.4 | 1.6
Cc1cccc(-c2nc(SCc3cc(=O)c4cccc(F)c4[nH]3)n[nH]2)c1 | x | u | 0.0% | u | x | x
C=CCCC(=O)N(C)CCO | 10.2 | 3.9% | -2.2% | -8.4% | 44.2 | 3.7
O=C1NC2(CCCCCC2)C(=O)N1Cc1ccc(F)cc1Cl | 8.4 | -15.7% | 0.6% | -0.6% | 10.6 | -1.9
Cc1cccc(NC(=O)C2CCCN(c3nc4ccccc4s3)C2)c1C (configuration not stated) | x | u | 9.3% | u | x | x
CC(O)c1cccc(NC(=O)CC(c2ccccc2)c2ccccc2)c1 (configuration not stated) | x | 9.2µM* | -2.8% | 9.2µM* | -5.6 | -9.0
COc1ccc(C(=O)OCC(=O)Nc2cc(S(=O)(=O)N3CCOCC3)ccc2N2CCCC2)cc1 | 0.0 | -18.1% | 2.6% | 3.0% | -63.8* | 0.0
COc1ccc(CCNC(=O)c2c(Nc3ccccc3C)sc(C(=O)c3ccccc3)c2N)cc1OC | x | 9.2µM* | 8.3% | u | x | x
Cc1ccccc1NC(=O)c1cccc(NC(=O)c2ccco2)c1 | -0.1 | -2.3% | x | 1.9% | -15.7 | 4.7
Cc1ccc(C)c(NC(=S)N2CCN(c3cccc(C(F)(F)F)c3)CC2)c1 | 0.7 | -28.7% | 3.9% | u | 15.4 | -4.0
COC(=O)c1ccc(C(=O)OC)c(NC(=O)CSc2nc(-c3ccco3)cc(C(F)(F)F)n2)c1 | 0.4 | u | x | u | 18.0 | -4.2
N#Cc1cn(Cc2ccncc2)c(=O)[nH]c1=O | 5.3 | -4.1% | 6.7% | 5.4% | -2.1 | 6.2
